Screening results from PubChem BioAssay.
Most compounds without a hit are left out; they make up all but 1.4% or so of the library.
LDHA inh: LDHA (human) enzyme inhibition; AID 1347041; activity change, % (values are at about 110 or 230 µM); 480,000 compounds, 0.15% hits; purified LDHA, NADH/diaphorase-resazurin fluorescence; hits give low values; in the data active = activity change below about -30%; inconclusive = mostly about -25% to -30%;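 note: plate controls were DMSO wells for no effect and wells without enzyme for full effect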
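Human LDH5 (2 nM) was incubated with 0.06 mM NADH and 0.2 mM pyruvate for 5 min at room temperature in Tris pH 7.4. Remaining NADH was coupled through diaphorase/resazurin, and resorufin fluorescence was read at 0 and 20 min.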
IDH1 R132H inh: inhibitors of human mutant IDH1 R132H. Potency, µM (top dose mostly 76.6 µM), inactives show top-dose activity change, negative = inhibition, usual class: inhibitors. 390,000 compounds, 0.093% hits. IDH1-R132H enzyme, NADPH consumption, diaphorase/resazurin fluorescence. O75874; note: potency is the fitted concentration of half-maximal effect; nearly all actives have a fitted effect of over 65% in size
Target sequence (O75874 whole entry R132H, stated change not applied): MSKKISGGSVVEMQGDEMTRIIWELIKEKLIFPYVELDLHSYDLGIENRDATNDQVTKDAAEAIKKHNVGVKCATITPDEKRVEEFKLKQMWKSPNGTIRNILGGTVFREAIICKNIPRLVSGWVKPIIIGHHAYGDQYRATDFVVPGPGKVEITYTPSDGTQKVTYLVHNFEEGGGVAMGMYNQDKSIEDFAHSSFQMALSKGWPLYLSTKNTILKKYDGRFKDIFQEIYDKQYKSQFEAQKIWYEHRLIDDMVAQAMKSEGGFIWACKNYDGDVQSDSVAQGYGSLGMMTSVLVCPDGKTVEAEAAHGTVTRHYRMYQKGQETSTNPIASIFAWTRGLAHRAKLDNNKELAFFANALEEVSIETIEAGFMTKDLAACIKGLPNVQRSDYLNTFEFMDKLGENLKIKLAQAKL
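IDH1-R132H (0.5 ug/mL dispensed) in pH 7.5 Tris buffer was preincubated 30 min with compound, then given a substrate mix of 0.016 mM NADPH and 2 mM alpha-KG for 80 min at room temperature; remaining NADPH was read by diaphorase/resazurin fluorescence.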
TrxR1 inh: inhibitors of rat thioredoxin reductase 1; O89049; Potency, µM (top dose mostly 114 µM), without a hit: top-dose activity change, negative = inhibition, most hits filed as inhibitors; recombinant rTrxR1, NADPH fluorescence consumption, selenite substrate; AID 588453; 390,000 compounds, 1% hits; note: potency is the fitted concentration of half-maximal effect; nearly all actives have a fitted effect of over 65% in size
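Rat TrxR1 (90 nM in the dispensed reagent) was pre-reduced with 400 uM NADPH for 5 min at room temperature, then incubated with compound for 15 min. After 400 uM selenite was added, NADPH fluorescence (Ex 340/Em 450 nm) was followed for 8 min.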
TrxR1 substrate: substrates of rat thioredoxin reductase 1; O89049; purified TrxR1 substrate turnover, NADPH consumption readout; Potency, µM (titrated, usually from 114 µM), for inactives: top-dose activity change, negative = substrate turnover; 390,000 compounds, 0.01% hits; AID 588456; note: potency is the fitted concentration of half-maximal effect; nearly all actives have a fitted effect of over 50% in size
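Rat TrxR1, dispensed at 90 nM, was prereduced with 400 uM NADPH (final) for 5 min at ~22 deg C, then incubated with compound 15 min before 400 uM selenite. A first-read NADPH fluorescence drop versus no-compound background flagged substrates.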
GLS inh: glutaminase GLS (human) inhibition; 410,000 compounds, 0.21% hits; O94925; GLS enzymatic activity, qHTS titration; Potency, µM (series often up to 45.5 µM), for inactives: top-dose activity change, negative = inhibition, usual class: inhibitors; note: potency is the fitted concentration of half-maximal effect
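Human kidney-isoform GLS in 45 mM KH2PO4 pH 8.2, 0.02% Tween-20, with compound, started with 1mM L-Glutamine (added stock). Glutamate oxidase/HRP/Amplex red coupled fluorescence read at start and after 30 min at RT.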
PKM2 activator: PKM2 (human) enzyme activation; purified PKM2, Kinase-Glo ATP luminescence, activation; response scale: 0% is enzyme alone, no compound; Potency, µM (doses to about 57.5 µM), for the others: at the highest dose activation, most hits filed as activators; 260,000 compounds, 0.34% hits; note: potency is the fitted concentration of half-maximal effect; nearly all actives have a fitted effect of over 55% in size
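ATP formation by purified human PK-M2, quantified via coupled luciferase luminescence after 1 h at room temperature with 0.1 mM ADP and 0.5 mM PEP final.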
* hit, by the source's call; ? = inconclusive; / = no result given; [ ] = remark or other dose. Unless noted, calls come from the whole dose curve; as a rule, active = well fitted curve in the direction sought with a large enough effect; inconclusive = small, poorly fitted or top-dose-only effect, or another doubt; inactive = no such curve, though single readings can be large; an effect the other way counts as inactive or inconclusive. Unless noted, % is set by controls: 0 for no effect and ±100 for the full control effect.

SMILES	LDHA inh	IDH1 R132H inh	TrxR1 inh	TrxR1 substrate	GLS inh	PKM2 activator
O=C(O)C1Sc2[nH]c(=O)sc2C2c3ccc(O)cc3OC(=O)C12 (stereo not given)	8.2	1.4%	-0.9%[57.1 µM]	11.0%	8.91µM*	-2.0%
COC(=O)/C(=C\c1ccc(OC(=O)c2ccccc2)cc1)C(C)=O	-1.1	/	/	/	/	/
CN1C(=O)N(CC(=O)N2CCN(S(=O)(=O)c3ccc4c(c3)CCC4)CC2)C(=O)C12CCCCC2	-3.7	0.4%	-6.3%	-7.8%	-14.3%	/
CNC(=O)NC(=O)Cn1c(=O)c2c(ncn2CCC(C)C)n(Cc2ccccc2)c1=O	-19.5	/	/	/	/	/
COc1ccc(CN2C(=O)c3cccnc3C2Nc2ccc(C)cc2)cc1 (stereo not given)	-5.6	0.4%	-2.4%	-3.2%	11.2%	1.0%
Cc1ccc(NC(=O)CN2CCCC2c2ccc(F)cc2)cc1 (stereo not given)	1.5	/	/	/	/	/
O=C(Nc1cc(=O)[nH]c2nc(C(F)(F)F)nn12)c1ccc(Cl)cc1Cl	10.2	/	/	/	/	/
Fc1cccc(CSC2=NCCS2)c1	1.0	/	/	/	/	/
Cc1ccc(S(=O)(=O)Nc2nc3ccc(C)cc3nc2Nc2ccc3c(c2)OCO3)cc1	21.3	/	/	/	/	/
CC(=O)c1cccc(OCc2cc(C(=O)N(C)Cc3ccc(C)o3)no2)c1	-5.8	11.1%	3.55µM*	-3.3%	23.0%	18.0%
O=C(c1ccccc1F)N1c2nc(-c3ccco3)nn2C2(CCCCC2)[C@@H]2CCCC[C@@H]21	4.2	-21.5%	25.1µM*	-3.4%	-11.3%	/
CCN1C(=O)[C@@H]2[C@@H](c3ccc(-c4ccc(OC)cc4)c(OC)c3)N3CCCC[C@@]3(C(=O)OC)[C@@H]2C1=O	-3.4	-18.5%	11.4%[57.1 µM]	10.1%[57.1 µM]	10.8%	/
Cc1ccc(NC(=O)c2ccc3[nH]c(C)c(C)c3c2)cc1	10.0	/	/	/	/	/
COc1ccc(Nc2ccccc2NC(=O)c2ccccc2Br)cc1	-0.9	-1.2%	12.9%[0.0914 µM]	9.7%[0.0914 µM]	10µM*	0.7%
CCCNC(=O)NC(=O)CSc1ccc2ccccc2n1	5.5	/	/	/	/	/
COc1ccc(S(=O)(=O)N2CCN(S(=O)(=O)c3ccc4c(c3)OCCO4)CC2)cc1C	-5.1	-0.5%	-7.5%	0.3%	0.1%	3.55µM*
O=C(C(=Cc1ccc(F)cc1)c1ccccc1)c1ccc(O)cc1	-18.4	-1.1%	-1.0%	-12.7%	11.2µM*	/
CN1C(=O)Cc2cc(S(=O)(=O)NCc3c(F)cccc3Cl)ccc21	-12.7	0.0%	24.0%	6.2%	0.0%	14.1µM*
CCOc1ccc(S(=O)(=O)N2CCN(C(=S)NCc3ccco3)CC2)cc1	-1.5	8.5%	3.8%	-1.4%	11.6%	14.1µM*
CCN(CC)CCCNC(=O)/C=C/C(=O)O	-1.2	14.5%	2.82µM*	18.9%[57.1 µM]	0.0%	-5.5%
CC(C)(C)c1ccc(OCC(=O)NCc2ccco2)c(Br)c1	2.9	10.9%	11.2µM*	-2.3%	-2.4%	26.3%
O=C(CCN1CCCCCC1)c1ccccc1	2.8	3.2%	0.891µM*	10.4%[11.4 µM]	12.5%	-0.1%
O=C(O)C1Nc2ccccc2C2C=CCC12 (stereo not given)	7.9	/	3.55µM*	-5.2%	/	/
CC(=O)Nc1c(-c2ccccc2)c(C)nn1-c1ccc(C(=O)N2CCN(C3CCCCC3)CC2)cc1	-1.0	/	/	/	/	/
COc1ccc(C2C(C#N)=C(N)Oc3n[nH]c(C)c32)c(OCc2ccccc2Cl)c1 (stereo not given)	-15.2	/	/	/	/	/
SMILES	LDHA inh	IDH1 R132H inh	TrxR1 inh	TrxR1 substrate	GLS inh	PKM2 activator
S=C(N/N=C/c1c(Cl)cccc1Cl)Nc1ccccc1	-6.3	/	/	/	/	/
COC(=O)c1cc2occc2n1Cc1cccc(OC)c1	-2.3	/	/	/	/	/
Cc1ccc(C(=O)N2C(=S)C(c3ccc(F)cc3)=NC23CCN(C)CC3)cc1	-6.3	0.3%	20µM*	-9.8%	-20.7%	5.8%
COC(=O)C1Sc2[nH]c(=O)sc2C2c3ccccc3OC(=O)C12 (stereo not given)	0.0	8.5%	-10.8%	-10.3%	/	2.6%
O=S(=O)(c1ccc2c(c1)OCCO2)N1CCN(Cc2ccc3c(c2)OCO3)CC1	-0.8	0.0%	23.7%	6.7%[0.457 µM]	0.4%	3.55µM*
Nc1ncnc(Sc2ncccn2)c1[N+](=O)[O-]	-2.4	4.1%	1.41µM*	-0.8%	-1.7%	9.8%
CN1CCCN(S(=O)(=O)c2ccc3ccccc3c2)CC1	-1.2	19.9%	?	6.8%	1.1%	20µM*
CN1CCCN(S(=O)(=O)c2ccccc2)CC1	-20.5	0.0%	14.0%[57.1 µM]	?	-5.8%	/
O=C(NC(=S)Nc1ccc(S(=O)(=O)N2CCCCC2)cc1)c1ccccc1	-3.0	-3.3%	11.2µM*	3.5%[57.1 µM]	14.8%	0.9%
CCN(C(=O)c1nn(C)c(=O)c2ccccc12)c1nc2ccccc2s1	2.8	/	/	/	/	/
CC(C)NC(=O)c1cccc(NC(=O)CCCC(=O)O)c1	0.0	/	/	/	/	/
Cc1cc(S(=O)(=O)N2CCOCC2)ccc1OCC(=O)NCc1ccco1	-11.1	-16.3%	-8.5%[57.1 µM]	-3.9%[57.1 µM]	-1.2%	/
CCCS(=O)(=O)c1c(S(=O)(=O)CCC)c2c(N)cccn2c1C(=O)OC	4.5	-9.0%	7.94µM*	-4.0%	0.2%	0.9%
CCOC(=O)c1c(-c2ccc(C)o2)csc1NC(=S)NC(=O)N(C)C	13.6	4.9%	11.2µM*	-2.1%	27.6%	?
O=C(CCN1C(=O)/C(=C\c2ccco2)SC1=S)Nc1ccc(C(=O)O)c(O)c1	8.3	7.5%	39.8µM*	-4.8%	?	/
Cc1ccc2cc(C3C(C#N)=C(N)Oc4c3ccc3cccnc43)c(=O)[nH]c2c1 (stereo not given)	9.0	2.0%	12.6µM*	-0.1%[57.1 µM]	-5.4%	?
CCOc1ccc(C=O)c2ccccc12	7.4	/	/	/	/	/
O=C(O)C(c1ccccc1)N1C(=O)/C(=C\c2ccc(-c3ccc(Br)cc3)o2)SC1=S (stereo not given)	-2.4	2.2%	-52.6%	-6.9%	?	/
O=C(COC(=O)c1ccco1)NCc1ccc(Cl)cc1Cl	-8.5	0.7%	79.4µM*	-1.2%	2.6%	/
C/C(=N/NS(=O)(=O)c1ccc(Cl)cc1)c1ccncc1	1.2	-1.7%	25.1µM*	1.6%	4.8%	-9.2%
CCOc1c(Cl)cc(CNc2ccc(S(N)(=O)=O)cc2)cc1OC	-5.2	6.1%	-13.6%	-14.6%	6.5%	-0.2%
O=C(c1cnn2c(C(F)(F)F)cc(-c3ccccc3)nc12)N1CCCCC1c1cccnc1 (stereo not given)	-5.8	3.3%	16.6%[57.1 µM]	16.4%	-4.6%	1.4%
COC(=O)c1c(NC(=O)/C=C/C(=O)O)sc(C)c1-c1ccc(C)c(C)c1	-1.0	?	-2.4%	-8.1%	15.1%	6.6%
